Source: PubChem BioAssay
ALDH1A1 inh: qHTS Assay for Inhibitors of Aldehyde Dehydrogenase 1 (ALDH1A1) | hit rate 7.3% among 220,000 | Potency, µM (top dose mostly 75.3 µM), for inactives: top-dose activity, negative = inhibition, actives largely listed as inhibitors | Purified ALDH1A1, NADH fluorescence, propionaldehyde substrate | Aldehyde dehydrogenase 1A1 (Homo sapiens), P00352 | AID 1030, 2008;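 also: potency is read from the fitted curve at half-maximal effect; plate controls were no enzyme wells and a reference inhibitor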
IMPase inh: qHTS Assay for Identifying the Cell-Membrane Permeable IMPase Inhibitors. Inositol monophosphatase 1 (Rattus norvegicus), P97697. inhibition (IP1 accumulation), % at 46.1 µM. 120,000 tested, under 10 active. CHO-M1 cells, IP1 accumulation, HTRF TR-FRET ratio; active = well fitted curve in the direction sought with a large enough effect in the signal ratio, not every such curve was filed as active; inconclusive = small, poorly fitted or top-dose-only effect, or a change in a side signal; inactive = no such curve, though single readings can be large or run the other way; the % refers to the signal ratio;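 also: cells stimulated with carbachol in lithium chloride buffer; plate controls were DMSO basal wells for no effect and reference inhibitor wells for full effect; higher means more IMPase inhibition seen as more IP1 and lower FRET ratio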
Target sequence (P97697 whole entry, looked up): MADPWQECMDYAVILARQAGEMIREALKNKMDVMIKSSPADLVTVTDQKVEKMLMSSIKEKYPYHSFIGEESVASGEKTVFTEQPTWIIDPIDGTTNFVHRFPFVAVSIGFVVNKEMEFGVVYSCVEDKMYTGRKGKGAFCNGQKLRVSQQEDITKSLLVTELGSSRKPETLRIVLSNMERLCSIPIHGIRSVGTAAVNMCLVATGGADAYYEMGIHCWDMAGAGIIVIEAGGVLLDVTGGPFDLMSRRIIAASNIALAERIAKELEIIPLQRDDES
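Seeded CHO-M1 cells were dosed with compound at up to 46 uM, stimulated with carbachol for 30 min, then lysed in IP-One detection reagents. Higher IP1 lowers the TR-FRET signal.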
HPGD inh: qHTS Assay for Inhibitors of HPGD (15-Hydroxyprostaglandin Dehydrogenase). 15-hydroxyprostaglandin dehydrogenase [NAD(+)] (Homo sapiens), P15428. purified HPGD, NADH fluorescence kinetic, PGE2 substrate. Potency, µM, for inactives: at the top dose activity change, negative = inhibition, usual class: inhibitors. hit rate 4.3% among 150,000; also: potency is read from the fitted curve at half-maximal effect
Target sequence (P15428 whole entry, looked up): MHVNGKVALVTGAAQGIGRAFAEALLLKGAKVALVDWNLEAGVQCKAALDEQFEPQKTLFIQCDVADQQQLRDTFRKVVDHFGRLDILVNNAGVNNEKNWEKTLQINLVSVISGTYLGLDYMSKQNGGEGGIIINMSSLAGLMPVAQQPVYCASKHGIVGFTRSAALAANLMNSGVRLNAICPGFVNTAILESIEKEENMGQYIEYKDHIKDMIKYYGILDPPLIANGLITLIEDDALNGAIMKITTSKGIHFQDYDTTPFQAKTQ
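20 nM HPGD preincubated 15 min at room temperature with compound in 50 mM Tris-HCl pH 8, 0.01% Tween 20. Started with 1 mM NAD+ and 30 uM prostaglandin E2; NADH fluorescence (360/450 nm) read 5 times over 30-s intervals, last minus first.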
* = called active by the depositor; [ ] = dose if it differs, or a comment. This is a sample that favours compounds with a hit; in the whole collection about 9% have one here. Unless noted, calls follow the shape of the dose curve; as a rule, active = well fitted inhibition curve with a large enough effect (not every such curve was filed as active); inconclusive = small, poorly fitted or top-dose-only effect, or another doubt; inactive = no such curve, though single readings can be large or run the other way. Unless noted, % is scaled to controls: 0 for no effect and ±100 for the full control effect.

For Cn1cc(SCC(=O)NCC2CCCO2)c2ccccc21 (stereo unspecified) the results were ALDH1A1 inh 2%, IMPase inh 24 and HPGD inh 28µM*.
NNC(=O)c1ccc(CN2CCCCC2)o1 was read as ALDH1A1 inh 7%.
For Cc1ccc2[nH]c(C)cc(=O)c2c1 the results were ALDH1A1 inh inconclusive and HPGD inh -23%.
`CCn1c(SCC(=O)NCc2ccco2)nnc1C(C)C` gave ALDH1A1 inh 4µM*, IMPase inh 10 and HPGD inh -22%.
For CC(Sc1nnc(N)s1)c1ccccc1Cl (stereo unspecified) the results were ALDH1A1 inh -44%, IMPase inh 4 and HPGD inh inconclusive.
`COc1cc(CNCCN(C)C)c(Br)cc1OC1CCCC1` gave ALDH1A1 inh -13%.
For C/C(=N\S(=O)(=O)c1ccc(C)cc1)N1CCN(S(=O)(=O)c2ccccc2)C1 the results were ALDH1A1 inh 4µM*, IMPase inh inconclusive and HPGD inh -10%.
COCCn1c(C)cc(C2=NNC(=NC3CC3)SC2)c1C was read as ALDH1A1 inh -3%.
`CC(C)c1onc(C(=O)N(C)Cc2ccccc2)c1[N+](=O)[O-]` gave ALDH1A1 inh 5% and HPGD inh -30%.
CCN1C(=O)[C@H]2[C@H]3[C@H](O)[C@H](O)C/C(=N/OCc4ccccc4)[C@@H]3CC[C@@H]2C1=O was read as ALDH1A1 inh 4%[13.5 µM].
Screening O=C(CSc1nc2c(sc3ccccc32)c(=O)n1Cc1ccccc1)NCC1CCCO1 (stereo unspecified) returned ALDH1A1 inh 0%, IMPase inh -14 and HPGD inh -20%.
`CC(C)=NO[C@@H](C)c1cn([C@@H]2COC[C@@H]2O)nn1` gave ALDH1A1 inh 15%[13.5 µM].
For CCc1ccc(CN2CCC(CO)(CC3CCCCO3)CC2)o1 (stereo unspecified) the results were ALDH1A1 inh 8.9µM*.
`CSCC(CO)NS(=O)(=O)c1ccc(C)cc1` (stereo unspecified) gave ALDH1A1 inh -4%.
`Cn1cc(S(=O)(=O)N2CCN(C(=O)c3ccco3)CC2)c(=O)n(C)c1=O` gave ALDH1A1 inh 1%, IMPase inh -4 and HPGD inh -12%.
COc1ccc(/C=C/C(=O)c2sc(-c3ccc(Cl)cc3)nc2C)cc1 was read as ALDH1A1 inh inconclusive, IMPase inh 1 and HPGD inh -7%.
Screening O=C(COC(=O)/C=C/c1cccs1)NC(c1ccccc1)c1ccccc1 returned ALDH1A1 inh 10%, IMPase inh -2 and HPGD inh -3%.
For BrC(/C=C\c1ccccc1)=N/Nc1nc(N2CCOCC2)nc(N2CCOCC2)n1 the results were ALDH1A1 inh -6%.
`CCCc1[nH]n(-c2nc3ccccc3s2)c(=O)c1C=NCCCN(CC)CC` gave ALDH1A1 inh -2%.
For Cc1cc(C)n(-c2ccc(C(=O)NC(C)C)cc2)n1 the results were ALDH1A1 inh -6%, IMPase inh 5 and HPGD inh 20µM*.
Cc1cccc(OCc2n[nH]c(=S)n2C2CCCCC2)c1 was read as ALDH1A1 inh inconclusive, IMPase inh 0 and HPGD inh 10µM*.
For CC(C)Cn1c(SCC(=O)N2CCc3ccccc3C2)nc2cc(Cl)ccc2c1=O the results were ALDH1A1 inh 10µM* and HPGD inh -7%.
O=C(CSc1nnc(COc2ccc(Cl)cc2)o1)N1c2ccccc2CCc2ccccc21 was read as ALDH1A1 inh 22µM*, IMPase inh 8 and HPGD inh 2%.
`CCc1ccc(OCC(=O)N/N=C(\C)c2ccc(-n3ccnc3)cc2)cc1` gave ALDH1A1 inh 5% and IMPase inh -4.
CCOc1ccccc1NC(=O)CN(CCc1ccccc1)S(=O)(=O)c1ccc(C)cc1 was read as IMPase inh -4.
`O=S(=O)(O)c1cc(O)c2c(O)c(N=Nc3cccc4ccccc34)c(S(=O)(=O)O)cc2c1` gave ALDH1A1 inh 6%[13.5 µM] and HPGD inh -13%.
CN(C)c1ccc(CN(C(=O)COc2ccc(Br)cc2)C2CCS(=O)(=O)C2)cc1 (stereo unspecified) was read as ALDH1A1 inh 28µM*, IMPase inh -14 and HPGD inh -6%.
Cc1nc(SCC(=O)NCc2cccs2)nc(C)c1C was read as ALDH1A1 inh 0%.
O=C(O)CCC(=O)N1CN2CN(C(=O)CCC(=O)O)CC([N+](=O)[O-])(C2)C1 was read as ALDH1A1 inh 0%.
Screening NS(=O)(=O)c1cccc(NC(=O)c2cccnc2Oc2ccccc2)c1 returned ALDH1A1 inh -11%.
For O=C(Nc1ncc(Cc2ccc(C(F)(F)F)cc2)s1)c1ccc(-c2cccc([N+](=O)[O-])c2)o1 the results were ALDH1A1 inh 8%, IMPase inh -14 and HPGD inh -23%.
`CCn1c(=O)n(CC(=O)NC2CCCC(C)C2C)c(=O)c2ccccc21` (stereo unspecified) gave ALDH1A1 inh inconclusive, IMPase inh -3 and HPGD inh -21%.
COc1ccc(CN(C(=O)c2cnccn2)C(C(=O)Nc2ccc(F)cc2)c2ccccc2)cc1 (stereo unspecified) was read as ALDH1A1 inh 10µM*, IMPase inh 4[0.0738 µM] and HPGD inh -9%.
For COc1ccccc1NS(=O)(=O)c1cccc(C(=O)NN=C2CCCCCC2)c1 the results were ALDH1A1 inh 13µM* and HPGD inh -17%.
For COC(=O)c1ccc(C)cc1 the results were ALDH1A1 inh -10% and HPGD inh -8%.
Screening CS(=O)(=O)N1CCC[C@@]2(CCN(Cc3nccs3)C2)C1 returned ALDH1A1 inh 3% and HPGD inh -5%.
For Cc1ccc(NS(=O)(=O)c2ccc(N3CCN(c4ccc(O)cc4)CC3)c([N+](=O)[O-])c2)c(C)c1 the results were ALDH1A1 inh 14µM* and HPGD inh -5%.
For Cn1cnc([N+](=O)[O-])c1Sc1ncnc2nc[nH]c12 the results were ALDH1A1 inh 7%, IMPase inh 3 and HPGD inh -11%.
Screening CCOc1ccccc1N(CC(=O)NC1CCCCC1)S(C)(=O)=O returned ALDH1A1 inh -3%, IMPase inh 1 and HPGD inh -8%.
Screening CCN(CC(=O)Nc1ccc(C(C)=O)cc1)CC(=O)Nc1ccccc1C(F)(F)F returned ALDH1A1 inh 10µM*.
